Results reported in PubChem BioAssay.
Activity calls are given as the source filed them.

Experiments:
[1] = system: Human papillomavirus type 1a protein E7 (residues 44-93); test: HPV1a E7 fragment binders on microarrays, primary screen, biochemical, small-molecule microarray, residues 44-93, 635 nm fluorescence (AID 1108); settings: small-molecule microarray binding, fluorescence 635 nm; higher = more signal;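 note: E7 fragment applied at 1 µg/mL in TBST for 1 h at 4 C; score combines spot fluorescence with its signal to noise ratio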
[2] = modulators of HCV replicon luciferase signal, primary screen, HCV replication inhibitor project, Huh7 cells, luciferase reporter (AID 1109); settings: 48 h, higher = more signal;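 note: huh7 hepatoma cells harbouring a luciferase neomycin HCV replicon reporter; luciferase luminescence as measure of HCV replicon replication; test concentration not given here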
[3] = target: Left-right determination factor 2 (Homo sapiens) (UniProt O00292); test: LEFTY2 binders on small-molecule microarrays, primary screen, biochemical, small-molecule microarray, 635 nm fluorescence scan (AID 1110); settings: LEFTY2 binding, higher = more signal
[4] = target: Calmodulin-1 (Homo sapiens) (UniProt P0DP23); test: CALM1 binders on microarrays, EGTA buffer, profiling panel, biochemical, small-molecule microarray, Cy5-labelled CALM1 (AID 1111); settings: Cy5-CALM1 binding fluorescence, higher = more signal;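 note: labelled calmodulin applied in Tris saline Tween buffer holding calcium plus EGTA and DTT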
[5] = target: Calmodulin-1 (Homo sapiens) (UniProt P0DP23); test: calcium-bound CALM1 binders on microarrays, profiling panel, artefact control for SMM control-protein annotation, biochemical, small-molecule microarray, Cy5-labelled CALM1, plus calcium (AID 1112); settings: Cy5-CALM1 binding fluorescence, higher = more signal;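 note: score merges spot fluorescence with signal to noise from triplicate slides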
[6] = small-molecule microarray binders of probe aWnt5a, primary screen, biochemical, biotinylated probe, 635/667 nm fluorescence (AID 1113); settings: higher = more signal;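 note: score merges 667 nm fluorescence intensity with signal-to-noise per printed feature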
[7] = small-molecule microarray binders of probe aShh, primary screen, biochemical, biotinylated probe, 635/667 nm fluorescence (AID 1114); settings: higher = more signal;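 note: probe is biotin-labelled aShh protein from a stem cell growth factor screen; measures binding of labelled protein to compounds printed on the slide; score merges feature fluorescence at 667 nm with signal-to-noise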
[8] = small-molecule microarray binders of probe aNog, primary screen, biochemical, biotinylated probe, 635/667 nm fluorescence (AID 1115); settings: higher = more signal;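 note: probe is biotinylated aNog protein used at 0.15 µg/mL for 1 h at 4 C; z-score combines 667 nm fluorescence of each spot with its signal to noise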
[9] = target: Torsin-1A-interacting protein 1 (Homo sapiens) (UniProt Q5JTV8); test: LAP1 binders from COS7 cell lysate, primary screen, small-molecule microarray, 635/667 nm fluorescence (AID 1116); settings: COS7-hLAP1 lysate binding, 635 nm fluorescence, higher = more signal
[10] = target: Alpha-bungarotoxin (Bungarus multicinctus) (UniProt P60615); test: alpha-bungarotoxin binders on microarray, profiling panel, artefact control for SMM control protein annotation, biochemical, small-molecule microarray, Alexa647 label, 635/667 nm fluorescence (AID 1117); settings: alpha-BTX-A647 binding fluorescence, higher = more signal
Albumin (Bos taurus) = Albumin (Bos taurus) (UniProt P02769); test: bovine serum albumin binders on microarray, profiling panel, artefact control for SMM control protein annotation, biochemical, small-molecule microarray, Alexa647 label, 635/667 nm fluorescence (AID 1118); settings: BSA-A647 binding, fluorescence 635 nm, higher = more signal;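 note: score merges 667 nm emission intensity and signal-to-noise per printed compound spot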
[11] = small-molecule microarray binders of probe aXIP, primary screen, biochemical, NeuroSMM set, 635/667 nm fluorescence (AID 1119); settings: higher = more signal, called active from +8 up or from −8 down;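 note: probe is the protein aXip251-270 applied at 1 µg/mL to compound-printed slides; binding of probe to printed compounds measured as 667 nm fluorescence plus signal to noise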
[12] = small-molecule binders of probe aNOTCH3, primary screen, biochemical, small-molecule microarray, 635/667 nm fluorescence (AID 1120); settings: higher = more signal;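 note: probe is a biotin-tagged antibody raised against NOTCH3 rather than NOTCH3 protein; score merges spot fluorescence near 667 nm with spot signal to noise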
[13] = small-molecule binders of probe aNOTCH2, primary screen, biochemical, small-molecule microarray, 635/667 nm fluorescence (AID 1121); settings: higher = more signal;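 note: score merges feature fluorescence read at 667 nm with its signal to noise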
[14] = target: Carbonic anhydrase 2 (Homo sapiens) (UniProt P00918); test: CAII small-molecule binders, profiling panel, biochemical, small-molecule microarray, Alexa647-labelled CAII (AID 1122); settings: CAII-A647 binding fluorescence, higher = more signal
[15] = COS7 lysate on small-molecule microarray, probe aHis, 635 nm (AID 1123); settings: COS7 cell lysate, fluorescence, higher = more signal;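 note: z-score combines 667nm fluorescence intensity with signal-to-noise per printed compound spot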
[16] = compound binding in COS7 lysate, probe aLAP1, primary screen, cell lysate, small-molecule microarray (AID 1124); settings: probe aLAP1, fluorescence, higher = more signal;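 note: lysate comes from COS7 cells expressing LAP1 and is applied at 0.3 µg/mL; score merges spot fluorescence near 667 nm with signal-to-noise over triplicate slides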
Sam68 (KHDRBS1) = test: Sam68 small-molecule binders, primary screen, biochemical, small-molecule microarray, 635 nm fluorescence (AID 1125); settings: small-molecule microarray binding, higher = more signal;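 note: score merges 667 nm channel intensity with signal to noise over triplicate slides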
[17] = system: Chordin-like protein 2 (CHRDL2); test: CHRDL2 small-molecule binders, primary screen, biochemical, small-molecule microarray, 635 nm fluorescence (AID 1126); settings: small-molecule microarray binding, fluorescence 635 nm; higher = more signal;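 note: printed compound slides probed with Chrdl2 protein at 4 µg/mL for 1 h at 4 C; score merges 667 nm emission intensity with signal to noise over three replicate slides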
[18] = target: Concanavalin-A (Canavalia ensiformis) (UniProt P02866); test: ConA small-molecule binders, primary screen, artefact control for SMM control protein annotation, biochemical, small-molecule microarray, Alexa647 label, 635 nm (AID 1127); settings: ConA-A647 binding fluorescence, higher = more signal;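 note: z combines 667 nm emission intensity with signal-to-noise across three replicate slides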
Chain of Concanavalin-A (Canavalia ensiformis) (P02866 whole entry, looked up): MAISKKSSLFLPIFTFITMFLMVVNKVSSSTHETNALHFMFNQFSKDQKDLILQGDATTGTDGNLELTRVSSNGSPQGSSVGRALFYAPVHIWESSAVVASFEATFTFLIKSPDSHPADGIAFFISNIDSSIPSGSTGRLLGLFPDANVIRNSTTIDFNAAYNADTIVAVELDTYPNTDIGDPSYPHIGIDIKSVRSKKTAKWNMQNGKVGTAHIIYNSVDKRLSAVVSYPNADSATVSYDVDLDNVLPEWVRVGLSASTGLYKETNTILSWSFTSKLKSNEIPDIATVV

Chain of Left-right determination factor 2 (Homo sapiens) (O00292 whole entry, looked up): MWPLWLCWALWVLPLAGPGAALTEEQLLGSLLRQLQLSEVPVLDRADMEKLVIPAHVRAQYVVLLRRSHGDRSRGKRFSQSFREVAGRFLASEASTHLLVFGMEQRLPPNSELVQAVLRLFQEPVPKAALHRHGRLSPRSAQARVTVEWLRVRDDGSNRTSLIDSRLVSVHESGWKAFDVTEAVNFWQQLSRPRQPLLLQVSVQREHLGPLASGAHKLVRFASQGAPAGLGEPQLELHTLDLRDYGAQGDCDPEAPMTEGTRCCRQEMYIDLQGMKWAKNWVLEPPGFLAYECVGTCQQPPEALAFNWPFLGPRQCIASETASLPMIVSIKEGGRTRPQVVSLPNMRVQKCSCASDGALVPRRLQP
Chain of Albumin (Bos taurus) (P02769 whole entry, looked up): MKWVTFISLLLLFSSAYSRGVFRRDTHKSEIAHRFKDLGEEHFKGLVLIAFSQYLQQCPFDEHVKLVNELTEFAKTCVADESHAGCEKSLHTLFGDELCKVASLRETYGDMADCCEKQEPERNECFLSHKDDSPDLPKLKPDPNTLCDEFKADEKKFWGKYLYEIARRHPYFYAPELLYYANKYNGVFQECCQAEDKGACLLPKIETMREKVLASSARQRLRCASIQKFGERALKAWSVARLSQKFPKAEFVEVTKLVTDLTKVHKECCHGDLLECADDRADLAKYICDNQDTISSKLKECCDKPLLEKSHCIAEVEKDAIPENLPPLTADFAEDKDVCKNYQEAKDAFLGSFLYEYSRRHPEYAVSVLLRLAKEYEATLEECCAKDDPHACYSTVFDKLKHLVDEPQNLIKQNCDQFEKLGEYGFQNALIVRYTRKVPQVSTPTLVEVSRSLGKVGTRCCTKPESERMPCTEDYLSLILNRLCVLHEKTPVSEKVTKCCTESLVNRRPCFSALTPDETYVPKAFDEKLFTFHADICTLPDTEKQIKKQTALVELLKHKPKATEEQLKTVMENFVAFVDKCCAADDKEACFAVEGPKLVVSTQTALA
Chain of Torsin-1A-interacting protein 1 (Homo sapiens) (Q5JTV8 whole entry, looked up): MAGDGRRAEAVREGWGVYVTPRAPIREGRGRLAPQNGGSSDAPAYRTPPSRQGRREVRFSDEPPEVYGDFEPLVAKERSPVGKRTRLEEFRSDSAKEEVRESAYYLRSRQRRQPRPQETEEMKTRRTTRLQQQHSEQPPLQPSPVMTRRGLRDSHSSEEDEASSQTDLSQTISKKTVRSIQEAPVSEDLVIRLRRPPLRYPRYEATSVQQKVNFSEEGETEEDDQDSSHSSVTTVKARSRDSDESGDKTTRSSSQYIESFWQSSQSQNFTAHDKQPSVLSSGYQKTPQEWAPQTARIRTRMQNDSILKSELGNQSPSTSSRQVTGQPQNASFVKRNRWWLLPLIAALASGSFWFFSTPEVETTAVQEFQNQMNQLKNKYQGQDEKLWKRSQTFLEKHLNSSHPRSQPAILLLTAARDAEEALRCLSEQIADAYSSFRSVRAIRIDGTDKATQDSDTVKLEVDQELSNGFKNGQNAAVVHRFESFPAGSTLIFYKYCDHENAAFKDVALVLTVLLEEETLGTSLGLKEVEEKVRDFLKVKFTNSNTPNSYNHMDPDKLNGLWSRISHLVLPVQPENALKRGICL
Chain of Alpha-bungarotoxin (Bungarus multicinctus) (P60615 whole entry, looked up): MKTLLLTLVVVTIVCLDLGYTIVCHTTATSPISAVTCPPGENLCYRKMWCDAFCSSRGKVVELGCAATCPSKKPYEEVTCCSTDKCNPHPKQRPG

Structure (SMILES) | composite z-score [1] | z-score [2] | composite z-score [3] | composite z-score [4] | composite z-score [5] | composite z-score [6] | composite z-score [7] | composite z-score [8] | composite z-score [9] | composite z-score [10] | composite z-score (Albumin (Bos taurus)) | composite Z-score [11] | composite z-score [12] | composite z-score [13] | composite z-score [14] | composite z-score [15] | composite z-score [16] | composite z-score (Sam68 (KHDRBS1)) | composite z-score [17] | composite z-score [18]
COc1ccc(O[C@H]2C=C[C@@H](c3ccccc3)O[C@@H]2CON=C[C@@H](C)[C@H](OCc2ccccc2)C(C)C)cc1 | -0.409 | -2 | -0.0764 | -0.323 | -0.434 | -0.124 | -0.0626 | -0.176 | -1.24 | -0.25 | -0.136 | -0.236 (inactive) | -0.245 | -0.198 | -0.89 | -0.53 | -0.419 | -1.67 | -0.163 | -0.409
O=C1[C@H]2[C@H]3[C@H](O)[C@H](O)CC(=NO[C@@H]4O[C@H](CO)[C@@H](O)[C@H](O)[C@H]4O)[C@@H]3CC[C@H]2C(=O)N1Cc1ccccc1 | 0.33 | 0.506 | 0.792 | -0.225 | -1.24 | -0.136 | 0.225 | -0.433 | 0.392 | -0.187 | -0.0679 | 0.0769 (inactive) | 0.0744 | -0.0623 | -0.568 | -0.658 | 0.0054 | 0.64 | -0.293 | -0.664
C[C@@H]1C=CCC(=O)OC[C@H](C)C(=O)OC[C@H]2O[C@H]1C=C[C@H]2O | 0.0717 | -2.33 | 0.71 | -0.239 | -1.16 | -0.228 | -0.0793 | -0.278 | -0.0644 | -0.108 | 0.411 | -0.18 (inactive) | 0.2 | -0.0795 | 0.116 | 0.544 | 0.0137 | 0.0768 | 0.458 | 0.227
CCN1C(=O)[C@H]2[C@H]3[C@H](O)C=CC(=O)[C@@H]3CC[C@H]2C1=O | 0.907 | 0.305 | 0.503 | 0.0903 | -0.528 | -0.126 | -0.13 | 0.0658 | 0.694 | 0.45 | -0.338 | -0.56 (inactive) | 0.0519 | -0.117 | -0.132 | -0.177 | 0.402 | 0.234 | 0.587 | 0.373
CC(C)[C@@H](OCc1ccccc1)[C@H](C)C=NO[C@H](C)c1cn([C@H](CO)Cc2ccccc2)nn1 | 0.639 | -2.09 | 0.521 | -0.211 | -0.669 | -0.156 | -0.0709 | -0.216 | 0.113 | 0.263 | 0.0792 | 0.0599 (inactive) | -0.0362 | -0.163 | 0.0227 | 0.544 | 0.294 | 1.01 | 0.779 | 0.392
COc1ccc(OC[C@H]2Cc3c(-c4ccccc4)nc4c(c3CO2)CN(CCOc2ccccc2)CC4)cc1 | 1.22 | -1.77 | 0.722 | 0.59 | -0.243 | -0.0399 | 0.0815 | 0.0637 | 0.423 | 1.13 | 0.445 | 0.812 (inactive) | 0.0562 | -0.108 | 0.234 | 0.678 | 0.379 | 1.07 | 0.419 | 1.08
COC(=O)[C@@H]1CCCN1C(=O)[C@@H](C)CO | 0.946 | 0.868 | 0.344 | 0.49 | 0.0051 | -0.0566 | -0.2 | 0.141 | 0.451 | 1.13 | 0.448 | -0.505 (inactive) | 0.0042 | -0.16 | 0.192 | 0.84 | -0.436 | 0.95 | 0.584 | 0.873
O=C1[C@H]2[C@H]3[C@H](O)[C@H](O)CC(=NOCc4ccccc4)[C@H]3CC[C@H]2C(=O)N1c1ccc(F)cc1F | -0.642 | 0.473 | 0.349 | -0.251 | -0.349 | -0.123 | -0.339 | -0.47 | -0.273 | -0.0546 | 0.155 | -0.801 (inactive) | -0.308 | -0.265 | 0.784 | -0.137 | -0.713 | -0.626 | 0.0499 | -0.111
